Screening data (PubChem BioAssay)
Sampled rows, rich in hits. Any-hit rate of the full collection: about 12%.
PLAP activator – activates human placental alkaline phosphatase | P05187 | purified PLAP enzyme, luminescent substrate read-out; stronger effect = higher value | activation fold at 20 µM | 96,000 tested, 1.2% active | AID 696; in the data active = activation fold above about 2
Target sequence (P05187 whole entry, looked up): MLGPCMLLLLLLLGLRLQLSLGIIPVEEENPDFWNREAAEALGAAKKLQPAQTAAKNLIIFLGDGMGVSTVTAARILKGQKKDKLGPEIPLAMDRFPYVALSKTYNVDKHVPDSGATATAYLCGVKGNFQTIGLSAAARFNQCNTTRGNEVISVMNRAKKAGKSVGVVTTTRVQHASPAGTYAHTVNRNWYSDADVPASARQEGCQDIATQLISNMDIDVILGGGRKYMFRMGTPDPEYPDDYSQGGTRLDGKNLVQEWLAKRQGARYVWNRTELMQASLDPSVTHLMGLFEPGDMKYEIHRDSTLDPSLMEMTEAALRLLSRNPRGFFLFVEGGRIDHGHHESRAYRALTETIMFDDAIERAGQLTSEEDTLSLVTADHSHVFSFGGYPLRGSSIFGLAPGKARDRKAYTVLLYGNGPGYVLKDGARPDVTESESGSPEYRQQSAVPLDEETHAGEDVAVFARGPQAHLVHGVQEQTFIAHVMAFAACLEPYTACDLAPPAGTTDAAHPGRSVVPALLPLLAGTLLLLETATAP
PostGolgi ctrl – yeast control strain growth, post-Golgi counter-screen; efflux-deficient yeast background strain, growth absorbance A615, 16 h; inhibition, % at 10 µM; 98,000 tested, 5% active
hDAT+cocaine – modulates human dopamine transporter uptake under cocaine. 110,000 tested, 1.3% active. LLC-PK1 hDAT cells, [14C]-dopamine uptake with cocaine IC80; actives deviate in either direction. B-score at 10 µM;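 active = Z score or B-score, a plate-position-corrected score, falls beyond the plate's 99.7% confidence bounds, in either direction; inactive = both scores lie inside the 99.7% bounds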;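 also: scored against the spread of the other compound wells on the same plate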
PostGolgi yeast – growth inhibition of a yeast mutant, post-Golgi transport screen; 98,000 tested, 0.9% active; post-Golgi transport phenotypic cell assay; AID 739; inhibition, % at 10 µM;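 also: yeast cells grown in 1536-well plates; yeast grown about 18 h at 30C before absorbance read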
Cav3 T inh – blocks human Cav3.2 T-type calcium channel | B-score at 10 µM | O95180 | AID 449739 | 100,000 tested, 4% active | Cav3.2-expressing cells, Fluo-4 calcium fluorescence FDSS; stronger effect = lower value;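 active = single-dose well whose peak fluorescence ratio is a statistical outlier from its plate by either plate-standardised score or position-corrected B-score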
D1 allo mod – D1 dopamine receptor (human) allosteric modulation. HEK293 D1, CRE-luciferase, dopamine EC30 potentiation; actives deviate in either direction. B-score at 10 µM. 58,000 tested, 5.9% active;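 active = luminescence count or its row- and column-corrected plate score outside the 99.7% band of the plate's sample wells, on either side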
D1 PAM confirm – confirmation of human D1 dopamine receptor allosteric modulators; 2,200 tested, 88% active; luminescence at 10 µM; HEK293 D1 CRE-luciferase, dopamine EC30 potentiation; stronger effect = higher value; AID 642; shares compounds with D1 allo mod;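 active = luminescence in either of two replicates above the same-plate mean plus 3 SD of the low-dose dopamine control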
D1 ag no DA – activates D1 CRE-luciferase signal without dopamine present. shares compounds with D1 allo mod. HEK293 D1 CRE-luciferase, luminescence, no dopamine; stronger effect = higher value. luminescence at 10 µM. 1,900 tested, 0.8% active. AID 646; in the data active = luminescence above about 3900
Isoprot counter – isoproterenol response counter-screen activity for D1 modulators; shares compounds with D1 allo mod; AID 647; calls only at 10 µM; HEK293 D1 CRE-luciferase, isoproterenol EC30 counter-screen; 2,200 tested, 63% active;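 active = luminescence in either replicate above plate mean of wells with a partly effective reference agonist dose plus 3 SD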;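 also: isoproterenol raises cAMP through native beta-adrenoceptor Gs so signal bypasses D1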
The depositor's hits bear a star; i = inactive; nt = no result shown; + = active, no number. Rule as the data show it, unless noted: active = inhibition above about 30%; inactive = the rest.

SMILES	PLAP activator	PostGolgi ctrl	hDAT+cocaine	PostGolgi yeast	Cav3 T inh	D1 allo mod	D1 PAM confirm	D1 ag no DA	Isoprot counter
COCCN(C(=O)C1CC1)c1nnc(-c2cccc(C)c2)s1	1.6	5.0	0.803	7.3	-2.2	-0.303	nt	nt	nt
COc1c(S(=O)(=O)n2nc(C)cc2C)ccc(Cl)c1Cl	1.3	31.1*	-0.0275	-2.3	-2.03	3.64*	12296*	1576	i
CN1CCN(c2nc3nonc3nc2N2CCN(C)CC2)CC1	1	0.1	0.355	-5.7	0.746	0.535	nt	nt	nt
CCOC(=O)CSc1nnc(CSc2nc3sc4c(c3c(=O)[nH]2)CCC4)n1C	1.2	9.8	1.41	5.5	0.303	2.59*	7200	1740	i
O=C(Nc1ccccc1)C1=C[C@@H](c2ccc(Br)cc2)C[C@@H](OCCCCO)O1	nt	nt	0.386	nt	-1.66	nt	nt	nt	nt
CCOc1ccc(OCC)c(NC(=O)CN2CCN(c3cccc(C)c3C)CC2)c1	nt	16.4	0.628	7.8	-0.679	nt	nt	nt	nt
CC1CCCCN1c1nc(-c2ccncc2)nc2ccccc12 (stereo not drawn)	1	73.3*	0.113	16.7	-3.02	12.7*	8444*	1504	+
COc1ccc(NC(=O)c2ccccc2NC(=O)CSc2ccc(Cl)cc2)cc1	0.8	-11.0	-0.175	15.3	-1.02	nt	nt	nt	nt
Cc1sc2ncnc(OCC(=O)NCc3cccs3)c2c1C	nt	3.0	0.251	8.5	0.566	0.336	nt	nt	nt
CCCN1CCN(CCCNC(=O)Cn2nc(-c3ccccc3)ccc2=O)CC1	1.2	-1.0	-0.821	-1.9	0.674	1.55	nt	nt	nt
COc1cc(-c2nnc3n2N=C(c2ccccc2)CS3)cc(OC)c1OC	1.1	2.8	0.381	1.8	-1.6	1.91*	7188*	1768	+
N#Cc1c2c(nc(N)c1-c1ccccc1)CCCCC2	0.7	10.7	-0.735	-0.3	-0.277	4.52*	7208*	1532	i
CCOC(=O)c1nnn(-c2nonc2N)c1-c1ccc(OC)cc1	0.8	7.4	-0.392	-8.7	-0.168	10.7*	22732*	1492	+
CC[C@H](C)/C=C/C1=CC2=C(Cl)C(=O)[C@@]3(C)OC(=O)C(C(=O)[C@H](C)[C@@H](C)O)=C3C2=CO1	nt	nt	-0.101	nt	-0.388	nt	nt	nt	nt
COc1cc(Cl)c(C)cc1NC(=O)COc1cc(C)nc(C(C)C)n1	1.1	-1.1	-0.144	9.0	0.933	2.02	nt	nt	nt
O=C(Nc1ccc(Cl)cc1)N(C1=NCCC1)c1ccc(OC(F)F)cc1	1	8.6	0.0173	-8.1	-0.376	nt	nt	nt	nt
COC(=O)c1ccc(-c2nc3ccccc3o2)cc1	0.9	nt	nt	nt	nt	-0.885	nt	nt	nt
COc1ccc2c(C)cc(=O)oc2c1C	0.9	2.5	-1.33	0.5	-1.45	5.73*	11556*	nt	+
CCn1cnc2sc(C(=O)N(Cc3ccc(N(C)C)cc3)Cc3ccco3)c(C)c2c1=O	1.5	39.1*	0.113	11.6	-3.89	4.85*	12360*	nt	+
COc1ccc(OC)c(NC(=O)CN(c2ccc(OC)c(Cl)c2)S(C)(=O)=O)c1	1.7	15.3	0.594	3.0	-0.0333	4.01*	16872*	1728	+
O=C(C1CCN(S(=O)(=O)c2ccc(F)cc2)CC1)N1CCOCC1	1.3	-2.9	-1.27	0.0	0.292	-0.376	nt	nt	nt
COc1ncnc2c1N[C@@](C)(O)c1c(F)c(F)c(F)c(F)c1S2	0.9	-4.6	-0.537	13.1	0.243	5.72*	8300*	1556	i
CCOC(=O)c1c(C2CC2)csc1NC(C)=O	0.9	3.6	-0.43	2.9	-0.262	4.88*	9548*	1704	i
COc1ccc(-c2nc(CSCC(=O)N3CCN(c4cccc(C)c4)C(C)C3)c(C)o2)cc1OC (stereo not drawn)	1.6	21.0	nt	-8.7	nt	11.6*	12288*	nt	+
CCOC(=O)CN(C(=O)Cn1nnc(-c2ccc(C)cc2)n1)C(CC)C(=O)NC1CCCC1 (stereo not drawn)	1.6	6.2	1.44	-1.2	-1.79	-0.0292	nt	nt	nt
SMILES	PLAP activator	PostGolgi ctrl	hDAT+cocaine	PostGolgi yeast	Cav3 T inh	D1 allo mod	D1 PAM confirm	D1 ag no DA	Isoprot counter
Cc1cc(NC(=O)CSc2nc3sc(C)c(C)c3c(=O)n2C2CCCC2)no1	1.2	1.7	-0.519	5.4	-2.82	nt	nt	nt	nt
Cc1sc2ncnc(SC(C)C#N)c2c1C (stereo not drawn)	nt	8.5	-0.353	-1.3	-0.163	4.94*	6756	1584	i
COc1ccc(S(=O)(=O)N2CCSC2c2ccc(OC)c(OC)c2)cc1 (stereo not drawn)	1.4	10.4	0.237	-7.9	-0.976	4.17*	10220*	1664	i
COc1ccc(C2(C(=O)NCCCN3CCOCC3)CCOCC2)cc1	1	2.9	0.875	6.7	nt	0.935	nt	nt	nt
OC(CN1CCOCC1)CN1CCOCC1	1.1	4.4	nt	-3.2	nt	2.63*	6000	1732	i
COc1ccc(-c2nnc(-c3ccc(Br)o3)o2)cc1OC	nt	10.6	0.826	-5.3	-0.00735	4.79*	8496*	1540	i
COc1ccc(C(=O)COC(=O)CSCc2c(C)noc2C)cc1OC	1.2	16.4	-0.148	-7.7	0.0396	7.58*	17860*	1868	+
c1ccc(Cn2nnc3c(N4CCc5ccccc54)ncnc32)cc1	nt	7.2	-0.845	1.1	1.5	2.98*	6044*	1608	i
O=C(CSc1nnnn1-c1ccccc1)N1CCc2ccccc2C1	0.7	6.9	-0.64	20.4	-1.67	5.38*	5840*	nt	i
Cc1ccc(-c2cn3c(n2)CCCC3)cc1	0.9	3.0	-0.596	-0.5	-0.114	-1.58	nt	nt	nt
CC(=O)c1cc(C#N)c(SCC(=O)OC(C)(C)C)nc1C	1.2	14.1	0.107	11.8	nt	3.39*	10808*	1660	i
Cn1cccc1C(=O)C(=O)Nc1cccc(Cl)c1Cl	0.9	11.9	-0.406	-5.8	0.573	nt	nt	nt	nt
CCc1nc2ccccc2n(CC)c1=O	0.9	21.0	-1.67	5.0	1.65	4.24*	10236*	2112	+
COc1cc2c(cc1OC)C1=C(C#N)CCC(=O)N1CC2	nt	4.3	0.597	-0.5	0.337	13.1*	16416*	1868	+
O=C(O)c1[nH]c2ccc(Cl)cc2c1CC(=O)N1CCN(c2ccccc2)CC1	1	-1.2	-0.187	1.8	0.413	3.06*	5332	1412	i
O=C(Cn1c(=O)n(-c2ccccc2)c(=O)n1CC(=O)N1CCCCC1)N1CCCCC1	1.2	-3.8	-0.256	18.3	0.618	-0.00447	nt	nt	nt
CCCCSc1nc2c(cnn2-c2ccc(F)cc2)c(=O)[nH]1	1.4	13.3	-0.00719	0.9	0.172	6.98*	7560*	1648	i
